Key:
Experiment in all cases: phenotypically active (imaging signature differs from DMSO and reproducible) at any of 0.3-9 uM (binary (1 = active, 0 = inactive)); higher = active
Conditions in all cases: treatment time: 24 h
A549-ACTB-RAB5A = test system: A549-ACTB-RAB5A
Method in brief: (§1)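 Live-cell features were measured per well and normalised to solvent control wells after fifteen gene-edited A549, HepG2 and WPMY1 reporter lines had been treated for 24 h at 0.3, 1, 3 or 9 µM in four wells each. A condition was deviating when ≥3 of 4 wells sat beyond the 95th percentile of control Euclidean distances. It was reproducible when the median replicate Pearson correlation exceeded the 95th percentile of non-replicates. Phenotypic activity demanded both.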

A549-CANX-COX4 = test system: A549-CANX-COX4
Method in brief: as §1

A549-GM130-SQSTM1 = test system: A549-GM130-SQSTM1
Method in brief: as §1

A549-TP53BP1-CLTA = test system: A549-TP53BP1-CLTA
Method in brief: as §1

A549-TUBA1B-RELA = test system: A549-TUBA1B-RELA
Method in brief: as §1

HepG2-ACTB-RAB5A = test system: HepG2-ACTB-RAB5A
Method in brief: as §1

HepG2-CANX-COX4 = test system: HepG2-CANX-COX4
Method in brief: as §1

HepG2-GM130-SQSTM1 = test system: HepG2-GM130-SQSTM1
Method in brief: as §1

HepG2-TP53BP1-CLTA = test system: HepG2-TP53BP1-CLTA
Method in brief: as §1

HepG2-TUBA1B-RELA = test system: HepG2-TUBA1B-RELA
Method in brief: as §1

WPMY1-ACTB-RAB5A = test system: WPMY1-ACTB-RAB5A
Method in brief: as §1

WPMY1-CANX-COX4 = test system: WPMY1-CANX-COX4
Method in brief: as §1

WPMY1-GM130-SQSTM1 = test system: WPMY1-GM130-SQSTM1
Method in brief: as §1

WPMY1-TP53BP1-CLTA = test system: WPMY1-TP53BP1-CLTA
Method in brief: as §1

WPMY1-TUBA1B-RELA = test system: WPMY1-TUBA1B-RELA
Method in brief: as §1

Measured: phenotypically active

Cc1occc(=O)c1O [3-hydroxy-2-methyl-4-pyrone]
inactive: A549-ACTB-RAB5A 0 | A549-CANX-COX4 0 | A549-GM130-SQSTM1 0 | A549-TP53BP1-CLTA 0 | A549-TUBA1B-RELA 0 | HepG2-ACTB-RAB5A 0 | HepG2-CANX-COX4 0 | HepG2-GM130-SQSTM1 0 | HepG2-TP53BP1-CLTA 0 | HepG2-TUBA1B-RELA 0 | WPMY1-ACTB-RAB5A 0 | WPMY1-CANX-COX4 0 | WPMY1-GM130-SQSTM1 0 | WPMY1-TP53BP1-CLTA 0 | WPMY1-TUBA1B-RELA 0

NC[C@H](O)c1ccc(O)c(O)c1 [norepinephrine]
inactive: A549-ACTB-RAB5A 0 | A549-CANX-COX4 0 | A549-GM130-SQSTM1 0 | A549-TP53BP1-CLTA 0 | A549-TUBA1B-RELA 0 | HepG2-ACTB-RAB5A 0 | HepG2-CANX-COX4 0 | HepG2-GM130-SQSTM1 0 | HepG2-TP53BP1-CLTA 0 | HepG2-TUBA1B-RELA 0 | WPMY1-ACTB-RAB5A 0 | WPMY1-CANX-COX4 0 | WPMY1-GM130-SQSTM1 0 | WPMY1-TP53BP1-CLTA 0 | WPMY1-TUBA1B-RELA 0

NC12CC3CC(CC(C3)C1)C2 [amantadine]
inactive: A549-ACTB-RAB5A 0 | A549-CANX-COX4 0 | A549-GM130-SQSTM1 0 | A549-TP53BP1-CLTA 0 | A549-TUBA1B-RELA 0 | HepG2-ACTB-RAB5A 0 | HepG2-CANX-COX4 0 | HepG2-GM130-SQSTM1 0 | HepG2-TP53BP1-CLTA 0 | HepG2-TUBA1B-RELA 0 | WPMY1-ACTB-RAB5A 0 | WPMY1-CANX-COX4 0 | WPMY1-GM130-SQSTM1 0 | WPMY1-TP53BP1-CLTA 0 | WPMY1-TUBA1B-RELA 0

COCc1nc2c([nH]1)c(=O)n(C)c(=O)n2CC(C)C
inactive: A549-ACTB-RAB5A 0 | A549-CANX-COX4 0 | A549-GM130-SQSTM1 0 | A549-TP53BP1-CLTA 0 | A549-TUBA1B-RELA 0 | HepG2-ACTB-RAB5A 0 | HepG2-CANX-COX4 0 | HepG2-GM130-SQSTM1 0 | HepG2-TP53BP1-CLTA 0 | HepG2-TUBA1B-RELA 0 | WPMY1-ACTB-RAB5A 0 | WPMY1-CANX-COX4 0 | WPMY1-GM130-SQSTM1 0 | WPMY1-TP53BP1-CLTA 0 | WPMY1-TUBA1B-RELA 0

Nc1ncnc2c1c(-c1ccc(Cl)cc1)nn2-c1cccc(-c2cnnn2Cc2cccc(-c3ccccc3)c2)c1
inactive: A549-ACTB-RAB5A 0 | A549-CANX-COX4 0 | A549-GM130-SQSTM1 0 | A549-TP53BP1-CLTA 0 | A549-TUBA1B-RELA 0 | HepG2-ACTB-RAB5A 0 | HepG2-CANX-COX4 0 | HepG2-GM130-SQSTM1 0 | HepG2-TP53BP1-CLTA 0 | HepG2-TUBA1B-RELA 0 | WPMY1-ACTB-RAB5A 0 | WPMY1-CANX-COX4 0 | WPMY1-GM130-SQSTM1 0 | WPMY1-TP53BP1-CLTA 0 | WPMY1-TUBA1B-RELA 0

O=C(O)c1c(Sc2ccccc2)c2cc(Cl)ccc2n1Cc1ccc(Cl)cc1
inactive: A549-ACTB-RAB5A 0 | A549-CANX-COX4 0 | A549-GM130-SQSTM1 0 | A549-TP53BP1-CLTA 0 | A549-TUBA1B-RELA 0 | HepG2-ACTB-RAB5A 0 | HepG2-CANX-COX4 0 | HepG2-GM130-SQSTM1 0 | HepG2-TP53BP1-CLTA 0 | HepG2-TUBA1B-RELA 0 | WPMY1-ACTB-RAB5A 0 | WPMY1-CANX-COX4 0 | WPMY1-GM130-SQSTM1 0 | WPMY1-TP53BP1-CLTA 0 | WPMY1-TUBA1B-RELA 0

CC(C)c1ccc(CC(=O)N2CCC[C@@H](c3cccc(OC(C)(C)C(=O)O)c3)C2)cc1
inactive: A549-ACTB-RAB5A 0 | A549-CANX-COX4 0 | A549-GM130-SQSTM1 0 | A549-TP53BP1-CLTA 0 | A549-TUBA1B-RELA 0 | HepG2-ACTB-RAB5A 0 | HepG2-CANX-COX4 0 | HepG2-GM130-SQSTM1 0 | HepG2-TP53BP1-CLTA 0 | HepG2-TUBA1B-RELA 0 | WPMY1-ACTB-RAB5A 0 | WPMY1-CANX-COX4 0 | WPMY1-GM130-SQSTM1 0 | WPMY1-TP53BP1-CLTA 0 | WPMY1-TUBA1B-RELA 0

O=C(NC(CO)C(O)c1ccc([N+](=O)[O-])cc1)C(Cl)Cl (stereo not given) [Chloramphenicol]
inactive: A549-ACTB-RAB5A 0 | A549-CANX-COX4 0 | A549-GM130-SQSTM1 0 | A549-TP53BP1-CLTA 0 | A549-TUBA1B-RELA 0 | HepG2-ACTB-RAB5A 0 | HepG2-CANX-COX4 0 | HepG2-GM130-SQSTM1 0 | HepG2-TP53BP1-CLTA 0 | HepG2-TUBA1B-RELA 0 | WPMY1-ACTB-RAB5A 0 | WPMY1-CANX-COX4 0 | WPMY1-GM130-SQSTM1 0 | WPMY1-TP53BP1-CLTA 0 | WPMY1-TUBA1B-RELA 0

COc1ccc([C@@H]2CC(=O)c3c(O)cc(O)cc3O2)cc1O [Hesperetin]
inactive: A549-ACTB-RAB5A 0 | A549-CANX-COX4 0 | A549-GM130-SQSTM1 0 | A549-TP53BP1-CLTA 0 | A549-TUBA1B-RELA 0 | HepG2-ACTB-RAB5A 0 | HepG2-CANX-COX4 0 | HepG2-GM130-SQSTM1 0 | HepG2-TP53BP1-CLTA 0 | HepG2-TUBA1B-RELA 0 | WPMY1-ACTB-RAB5A 0 | WPMY1-CANX-COX4 0 | WPMY1-GM130-SQSTM1 0 | WPMY1-TP53BP1-CLTA 0 | WPMY1-TUBA1B-RELA 0

O=NN(CCCl)C(=O)NCCCl [carmustine]
inactive: A549-ACTB-RAB5A 0 | A549-CANX-COX4 0 | A549-GM130-SQSTM1 0 | A549-TP53BP1-CLTA 0 | A549-TUBA1B-RELA 0 | HepG2-ACTB-RAB5A 0 | HepG2-CANX-COX4 0 | HepG2-GM130-SQSTM1 0 | HepG2-TP53BP1-CLTA 0 | HepG2-TUBA1B-RELA 0 | WPMY1-ACTB-RAB5A 0 | WPMY1-CANX-COX4 0 | WPMY1-GM130-SQSTM1 0 | WPMY1-TP53BP1-CLTA 0 | WPMY1-TUBA1B-RELA 0

CC(C)(C)NC[C@H](O)COc1cccc2c1CCCC2=O [levobunolol]
inactive: A549-ACTB-RAB5A 0 | A549-CANX-COX4 0 | A549-GM130-SQSTM1 0 | A549-TP53BP1-CLTA 0 | A549-TUBA1B-RELA 0 | HepG2-ACTB-RAB5A 0 | HepG2-CANX-COX4 0 | HepG2-GM130-SQSTM1 0 | HepG2-TP53BP1-CLTA 0 | HepG2-TUBA1B-RELA 0 | WPMY1-ACTB-RAB5A 0 | WPMY1-CANX-COX4 0 | WPMY1-GM130-SQSTM1 0 | WPMY1-TP53BP1-CLTA 0 | WPMY1-TUBA1B-RELA 0

COc1cc2ncnc(Oc3cccc(NC(=O)Nc4cc(C(C)(C)C(F)(F)F)on4)c3)c2cc1OC
inactive: A549-ACTB-RAB5A 0 | A549-CANX-COX4 0 | A549-GM130-SQSTM1 0 | A549-TP53BP1-CLTA 0 | A549-TUBA1B-RELA 0 | HepG2-ACTB-RAB5A 0 | HepG2-CANX-COX4 0 | HepG2-GM130-SQSTM1 0 | HepG2-TP53BP1-CLTA 0 | HepG2-TUBA1B-RELA 0 | WPMY1-ACTB-RAB5A 0 | WPMY1-CANX-COX4 0 | WPMY1-GM130-SQSTM1 0 | WPMY1-TP53BP1-CLTA 0 | WPMY1-TUBA1B-RELA 0

CCCCCCCCCN1C[C@H](O)[C@@H](O)[C@H](O)[C@H]1CO [N-Nonyldeoxynojirimycin]
inactive: A549-ACTB-RAB5A 0 | A549-CANX-COX4 0 | A549-GM130-SQSTM1 0 | A549-TP53BP1-CLTA 0 | A549-TUBA1B-RELA 0 | HepG2-ACTB-RAB5A 0 | HepG2-CANX-COX4 0 | HepG2-GM130-SQSTM1 0 | HepG2-TP53BP1-CLTA 0 | HepG2-TUBA1B-RELA 0 | WPMY1-ACTB-RAB5A 0 | WPMY1-CANX-COX4 0 | WPMY1-GM130-SQSTM1 0 | WPMY1-TP53BP1-CLTA 0 | WPMY1-TUBA1B-RELA 0

CN(C)CC/C=C1\c2ccccc2COc2ccc(CC(=O)O)cc21 [olopatadine]
inactive: A549-ACTB-RAB5A 0 | A549-CANX-COX4 0 | A549-GM130-SQSTM1 0 | A549-TP53BP1-CLTA 0 | A549-TUBA1B-RELA 0 | HepG2-ACTB-RAB5A 0 | HepG2-CANX-COX4 0 | HepG2-GM130-SQSTM1 0 | HepG2-TP53BP1-CLTA 0 | HepG2-TUBA1B-RELA 0 | WPMY1-ACTB-RAB5A 0 | WPMY1-CANX-COX4 0 | WPMY1-GM130-SQSTM1 0 | WPMY1-TP53BP1-CLTA 0 | WPMY1-TUBA1B-RELA 0

Reference: the supplement of paper PMC7411054
